# From the supplement of paper PMC10849652
# About 7,900 targets were measured; listed, in parts, are those with a hit and a random draw of the rest. About 0.6% of all pairs of compound and target were hits.
# Compound: Cc1cc(Nc2cc(N3CCN(C)CC3)nc(Sc3ccc(NC(=O)C4CC4)cc3)n2)n[nH]1 [tozasertib]
# Test: log2 fold change, soluble protein after heating vs DMSO (PISA); higher = thermal stabilisation; K562 cells, 10 uM, 30 min; active = over 0.2 and 3.5 SD of the protein, either way, in both replicates (recomputed)
# Outline: (§1)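 Soluble protein was defined as the supernatant after 21,000xg for 90 min. It came from K562 cells at 2×10^6 cells/mL given 10 μM compound for 30 min, heated in aliquots for 3 min across 48°C-58°C, pooled, and extracted in PBS with 0.5% NP-40 at 4°C, and was quantified by TMTpro 16plex LC-MS/MS with equalised channel sums. Thermal stability against control samples, from duplicates, is reported as log2 fold change.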
# Sequence of UniProt P51148 (P51148 whole entry, looked up): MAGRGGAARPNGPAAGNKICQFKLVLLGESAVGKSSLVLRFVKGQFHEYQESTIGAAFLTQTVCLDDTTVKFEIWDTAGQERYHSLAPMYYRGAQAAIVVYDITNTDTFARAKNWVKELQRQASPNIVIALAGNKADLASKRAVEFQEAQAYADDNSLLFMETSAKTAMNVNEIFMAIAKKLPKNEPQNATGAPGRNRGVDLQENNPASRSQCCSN
# Sequence of UniProt Q15436 (Q15436 whole entry, looked up): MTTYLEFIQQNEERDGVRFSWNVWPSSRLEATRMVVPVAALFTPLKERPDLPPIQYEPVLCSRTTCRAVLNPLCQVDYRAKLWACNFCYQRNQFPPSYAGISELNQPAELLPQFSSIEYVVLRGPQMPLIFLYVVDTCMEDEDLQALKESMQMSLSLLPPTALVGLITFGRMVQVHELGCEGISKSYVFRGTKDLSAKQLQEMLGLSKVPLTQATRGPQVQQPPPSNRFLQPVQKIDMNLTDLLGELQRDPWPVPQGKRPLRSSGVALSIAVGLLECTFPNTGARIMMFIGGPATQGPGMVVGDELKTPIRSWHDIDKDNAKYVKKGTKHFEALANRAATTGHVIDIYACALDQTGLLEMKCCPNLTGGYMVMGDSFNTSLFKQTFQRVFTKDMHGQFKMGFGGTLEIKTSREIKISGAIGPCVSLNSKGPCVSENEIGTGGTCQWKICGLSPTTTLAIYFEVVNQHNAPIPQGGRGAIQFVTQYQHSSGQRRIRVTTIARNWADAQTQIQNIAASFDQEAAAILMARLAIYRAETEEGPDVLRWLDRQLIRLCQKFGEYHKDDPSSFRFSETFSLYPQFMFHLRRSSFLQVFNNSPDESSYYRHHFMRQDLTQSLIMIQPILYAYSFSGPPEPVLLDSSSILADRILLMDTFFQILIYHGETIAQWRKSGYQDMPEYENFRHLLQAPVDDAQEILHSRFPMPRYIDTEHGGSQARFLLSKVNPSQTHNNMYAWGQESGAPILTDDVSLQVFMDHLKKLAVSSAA
# Sequence of UniProt Q99643 (Q99643 whole entry, looked up): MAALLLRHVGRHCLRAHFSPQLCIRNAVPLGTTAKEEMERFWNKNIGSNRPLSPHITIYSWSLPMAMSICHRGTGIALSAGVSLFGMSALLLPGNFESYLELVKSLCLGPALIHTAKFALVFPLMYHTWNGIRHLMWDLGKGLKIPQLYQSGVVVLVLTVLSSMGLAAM
# Sequence of UniProt Q9HB90 (Q9HB90 whole entry, looked up): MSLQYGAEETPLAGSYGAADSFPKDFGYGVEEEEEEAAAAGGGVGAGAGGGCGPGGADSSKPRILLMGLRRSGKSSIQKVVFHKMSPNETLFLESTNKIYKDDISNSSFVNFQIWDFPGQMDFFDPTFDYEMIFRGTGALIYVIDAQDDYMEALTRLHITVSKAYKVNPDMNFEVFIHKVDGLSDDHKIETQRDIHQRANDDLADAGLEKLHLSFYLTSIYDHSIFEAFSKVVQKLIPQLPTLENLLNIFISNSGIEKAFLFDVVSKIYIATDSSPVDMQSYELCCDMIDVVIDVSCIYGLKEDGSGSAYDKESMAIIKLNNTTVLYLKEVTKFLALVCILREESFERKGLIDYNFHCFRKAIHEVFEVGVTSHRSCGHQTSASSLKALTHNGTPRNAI
# Sequence of UniProt Q9UKL0 (Q9UKL0 whole entry, looked up): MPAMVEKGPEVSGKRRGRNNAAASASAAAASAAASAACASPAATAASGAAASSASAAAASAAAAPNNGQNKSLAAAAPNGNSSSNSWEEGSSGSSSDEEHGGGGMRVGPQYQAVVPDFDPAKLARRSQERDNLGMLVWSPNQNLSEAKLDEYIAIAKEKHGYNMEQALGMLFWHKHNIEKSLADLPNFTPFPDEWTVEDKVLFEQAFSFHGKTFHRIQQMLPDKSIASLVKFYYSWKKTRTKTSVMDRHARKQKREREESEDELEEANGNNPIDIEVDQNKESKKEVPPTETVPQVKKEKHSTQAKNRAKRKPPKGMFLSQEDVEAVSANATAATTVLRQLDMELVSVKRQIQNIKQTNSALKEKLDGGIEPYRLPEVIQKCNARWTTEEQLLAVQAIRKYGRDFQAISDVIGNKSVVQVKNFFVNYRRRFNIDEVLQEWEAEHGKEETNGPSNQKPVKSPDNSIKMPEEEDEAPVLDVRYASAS
# Sequence of UniProt O43818 (O43818 whole entry, looked up): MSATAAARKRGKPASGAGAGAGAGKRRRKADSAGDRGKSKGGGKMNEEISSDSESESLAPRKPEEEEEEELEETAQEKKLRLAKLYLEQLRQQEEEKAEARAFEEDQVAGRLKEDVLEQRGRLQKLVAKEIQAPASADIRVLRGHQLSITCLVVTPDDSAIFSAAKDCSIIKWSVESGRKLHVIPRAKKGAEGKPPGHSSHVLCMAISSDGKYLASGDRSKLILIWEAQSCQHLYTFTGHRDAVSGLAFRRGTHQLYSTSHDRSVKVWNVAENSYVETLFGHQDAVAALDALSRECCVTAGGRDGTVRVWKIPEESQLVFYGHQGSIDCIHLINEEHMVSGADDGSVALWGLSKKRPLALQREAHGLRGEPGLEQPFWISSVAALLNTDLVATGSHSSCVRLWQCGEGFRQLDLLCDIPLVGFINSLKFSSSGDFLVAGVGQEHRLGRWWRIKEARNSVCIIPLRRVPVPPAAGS
# Sequence of UniProt Q8IZV5 (Q8IZV5 whole entry, looked up): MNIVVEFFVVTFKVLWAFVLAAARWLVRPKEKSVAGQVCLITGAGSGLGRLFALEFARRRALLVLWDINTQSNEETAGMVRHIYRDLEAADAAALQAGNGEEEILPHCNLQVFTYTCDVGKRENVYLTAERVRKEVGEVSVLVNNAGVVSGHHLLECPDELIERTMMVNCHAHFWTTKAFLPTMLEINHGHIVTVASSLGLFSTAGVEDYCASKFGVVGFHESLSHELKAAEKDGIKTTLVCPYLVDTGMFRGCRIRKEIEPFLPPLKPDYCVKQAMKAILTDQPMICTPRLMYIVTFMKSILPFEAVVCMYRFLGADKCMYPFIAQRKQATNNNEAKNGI
# Sequence of UniProt Q96I25 (Q96I25 whole entry, looked up): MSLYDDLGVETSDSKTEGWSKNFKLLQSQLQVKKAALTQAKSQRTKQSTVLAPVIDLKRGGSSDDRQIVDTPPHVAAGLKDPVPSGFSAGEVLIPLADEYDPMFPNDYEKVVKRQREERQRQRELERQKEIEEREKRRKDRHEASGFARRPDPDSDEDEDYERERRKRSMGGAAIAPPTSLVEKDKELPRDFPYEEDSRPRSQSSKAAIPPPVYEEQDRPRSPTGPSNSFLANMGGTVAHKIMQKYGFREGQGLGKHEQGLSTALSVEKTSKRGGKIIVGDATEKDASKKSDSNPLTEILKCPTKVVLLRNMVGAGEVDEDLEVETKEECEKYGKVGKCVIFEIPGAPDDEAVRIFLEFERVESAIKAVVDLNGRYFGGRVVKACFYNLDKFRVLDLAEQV
# Sequence of UniProt O95059 (O95059 whole entry, looked up): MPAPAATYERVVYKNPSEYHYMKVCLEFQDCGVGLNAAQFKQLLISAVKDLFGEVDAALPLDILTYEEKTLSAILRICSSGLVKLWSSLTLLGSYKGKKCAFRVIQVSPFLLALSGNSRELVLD
# Sequence of UniProt Q9NQG5 (Q9NQG5 whole entry, looked up): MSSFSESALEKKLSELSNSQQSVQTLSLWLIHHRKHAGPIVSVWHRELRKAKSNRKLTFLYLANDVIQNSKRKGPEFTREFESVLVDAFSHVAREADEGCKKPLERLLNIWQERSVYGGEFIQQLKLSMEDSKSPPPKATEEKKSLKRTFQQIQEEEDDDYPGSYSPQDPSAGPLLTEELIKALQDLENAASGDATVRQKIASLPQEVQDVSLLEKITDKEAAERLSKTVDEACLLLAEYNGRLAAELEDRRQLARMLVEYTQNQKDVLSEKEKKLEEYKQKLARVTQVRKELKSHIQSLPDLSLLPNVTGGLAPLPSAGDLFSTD
# Sequence of UniProt P41440 (P41440 whole entry, looked up): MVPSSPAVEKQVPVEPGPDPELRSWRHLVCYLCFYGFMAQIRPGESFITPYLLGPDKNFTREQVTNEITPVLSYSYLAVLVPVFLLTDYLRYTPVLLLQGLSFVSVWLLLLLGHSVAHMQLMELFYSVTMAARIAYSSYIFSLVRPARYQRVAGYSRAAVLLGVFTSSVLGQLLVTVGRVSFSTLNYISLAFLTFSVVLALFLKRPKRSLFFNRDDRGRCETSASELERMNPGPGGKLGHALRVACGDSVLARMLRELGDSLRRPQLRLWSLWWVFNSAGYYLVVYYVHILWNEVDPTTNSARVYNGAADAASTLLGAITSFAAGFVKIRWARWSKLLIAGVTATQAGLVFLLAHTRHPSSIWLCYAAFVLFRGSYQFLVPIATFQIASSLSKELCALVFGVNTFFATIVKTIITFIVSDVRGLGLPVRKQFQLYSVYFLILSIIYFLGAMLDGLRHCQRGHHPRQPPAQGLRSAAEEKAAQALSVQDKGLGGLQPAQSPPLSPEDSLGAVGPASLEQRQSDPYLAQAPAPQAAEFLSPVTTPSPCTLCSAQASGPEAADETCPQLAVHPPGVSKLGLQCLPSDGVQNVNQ
# Sequence of UniProt Q8TD22 (Q8TD22 whole entry, looked up): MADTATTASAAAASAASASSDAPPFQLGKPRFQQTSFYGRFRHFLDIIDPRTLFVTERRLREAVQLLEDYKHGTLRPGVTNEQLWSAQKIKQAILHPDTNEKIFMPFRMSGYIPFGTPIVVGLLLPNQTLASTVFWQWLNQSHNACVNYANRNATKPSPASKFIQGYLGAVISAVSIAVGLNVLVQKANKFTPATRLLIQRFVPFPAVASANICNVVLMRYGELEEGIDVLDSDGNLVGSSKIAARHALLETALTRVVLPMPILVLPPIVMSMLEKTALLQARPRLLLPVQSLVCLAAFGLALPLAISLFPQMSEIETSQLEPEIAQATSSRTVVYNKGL
# Sequence of UniProt P51151 (P51151 whole entry, looked up): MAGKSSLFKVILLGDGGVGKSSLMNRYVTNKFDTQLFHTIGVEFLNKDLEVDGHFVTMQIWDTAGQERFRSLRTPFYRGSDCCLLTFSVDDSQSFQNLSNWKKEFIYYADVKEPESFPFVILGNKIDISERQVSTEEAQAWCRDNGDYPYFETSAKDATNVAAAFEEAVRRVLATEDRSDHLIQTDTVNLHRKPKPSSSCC
row,Target,log2 fold change
1,SLBP (UniProt Q14493),-0.012 (inactive)
2,RDH10 (UniProt Q8IZV5),-0.009 (inactive)
3,SAFB2 (UniProt Q14151),-0.027 (inactive)
4,SEC23A (UniProt Q15436),0.021 (inactive)
5,SCG3 (UniProt Q8WXD2),0.075 (inactive)
6,RUFY1 (UniProt Q96T51),0.166 (inactive)
7,SLC19A1 (UniProt P41440),-0.04 (inactive)
8,SFXN5 (UniProt Q8TD22),-0.015 (inactive)
9,RAC3 (UniProt P60763),-0.086 (inactive)
10,RPRD1B (UniProt Q9NQG5),0.023 (inactive)
11,SDHC (UniProt Q99643),0.042 (inactive)
12,RRAGC (UniProt Q9HB90),-0.061 (inactive)
13,RPS19 (UniProt P39019),0.033 (inactive)
14,RHEB (UniProt Q15382),-0.025 (inactive)
15,RBM17 (UniProt Q96I25),0.057 (inactive)
16,SIRT2 (UniProt Q8IXJ6),-0.099 (inactive)
17,RBM12 (UniProt Q9NTZ6),0.04 (inactive)

row,Target,log2 fold change
1,SASH1 (UniProt O94885),0.088 (inactive)
2,RPS20 isoform 2 (UniProt P60866),0.008 (inactive)
3,RPP14 (UniProt O95059),0.052 (inactive)
4,RBM25 (UniProt P49756),-0.012 (inactive)
5,RCOR1 (UniProt Q9UKL0),0.005 (inactive)
6,RPS12 (UniProt P25398),-0.003 (inactive)
7,RAB9A (UniProt P51151),0.018 (inactive)
8,REL (UniProt Q04864),0.026 (inactive)
9,RAB5C isoform 2 (UniProt P51148),-0.029 (inactive)
10,RPS27A (UniProt P62979),0.013 (inactive)
11,SKP1 (UniProt P63208),0.001 (inactive)
12,RRP9 (UniProt O43818),0.121 (inactive)
13,RALA (UniProt P11233),0.016 (inactive)
14,SDHAF2 (UniProt Q9NX18),0.002 (inactive)
15,RBM39 (UniProt Q14498),0.081 (inactive)
16,RNPEP (UniProt Q9H4A4),0.018 (inactive)

# Compound: Cc1cc(SCc2sc(-c3ccc(C(F)(F)F)cc3)nc2C)ccc1OCC(=O)O
# Test: as above
# Outline: as §1
row,Target,log2 fold change
1,SLBP (UniProt Q14493),0.055 (inactive)
2,RDH10 (UniProt Q8IZV5),-0.003 (inactive)
3,SAFB2 (UniProt Q14151),0.006 (inactive)
4,SEC23A (UniProt Q15436),0.03 (inactive)
5,SCG3 (UniProt Q8WXD2),-0.194 (inactive)
6,RUFY1 (UniProt Q96T51),0.118 (inactive)
7,SLC19A1 (UniProt P41440),0.012 (inactive)
8,SFXN5 (UniProt Q8TD22),0.076 (inactive)
9,RAC3 (UniProt P60763),0.005 (inactive)
10,RPRD1B (UniProt Q9NQG5),0.062 (inactive)
11,SDHC (UniProt Q99643),-0.111 (inactive)
12,RRAGC (UniProt Q9HB90),-0.039 (inactive)
13,RPS19 (UniProt P39019),0.018 (inactive)
14,RHEB (UniProt Q15382),-0.009 (inactive)
15,RBM17 (UniProt Q96I25),0.106 (inactive)
16,SIRT2 (UniProt Q8IXJ6),-0.032 (inactive)
17,RBM12 (UniProt Q9NTZ6),0.1 (inactive)

row,Target,log2 fold change
1,SASH1 (UniProt O94885),0.198 (inactive)
2,RPS20 isoform 2 (UniProt P60866),0.004 (inactive)
3,RPP14 (UniProt O95059),-0.054 (inactive)
4,RBM25 (UniProt P49756),-0.074 (inactive)
5,RCOR1 (UniProt Q9UKL0),0.041 (inactive)
6,RPS12 (UniProt P25398),-0.011 (inactive)
7,RAB9A (UniProt P51151),0.016 (inactive)
8,REL (UniProt Q04864),0.028 (inactive)
9,RAB5C isoform 2 (UniProt P51148),0.014 (inactive)
10,RPS27A (UniProt P62979),0 (inactive)
11,SKP1 (UniProt P63208),0.038 (inactive)
12,RRP9 (UniProt O43818),-0.054 (inactive)
13,RALA (UniProt P11233),-0.009 (inactive)
14,SDHAF2 (UniProt Q9NX18),-0.125 (inactive)
15,RBM39 (UniProt Q14498),0.036 (inactive)
16,RNPEP (UniProt Q9H4A4),0.083 (inactive)

# Compound: Cc1ccc(-n2nc(C(C)(C)C)cc2NC(=O)Nc2ccc(OCCN3CCOCC3)c3ccccc23)cc1 [doramapimod]
# Test: as above
# Outline: as §1
row,Target,log2 fold change
1,SLBP (UniProt Q14493),0.007 (inactive)
2,RDH10 (UniProt Q8IZV5),-0.016 (inactive)
3,SAFB2 (UniProt Q14151),0.089 (inactive)
4,SEC23A (UniProt Q15436),-0.092 (inactive)
5,SCG3 (UniProt Q8WXD2),0.124 (inactive)
6,RUFY1 (UniProt Q96T51),0.032 (inactive)
7,SLC19A1 (UniProt P41440),-0.037 (inactive)
8,SFXN5 (UniProt Q8TD22),-0.055 (inactive)
9,RAC3 (UniProt P60763),0.262 (active)
10,RPRD1B (UniProt Q9NQG5),-0.044 (inactive)
11,SDHC (UniProt Q99643),-0.086 (inactive)
12,RRAGC (UniProt Q9HB90),0.019 (inactive)
13,RPS19 (UniProt P39019),0.05 (inactive)
14,RHEB (UniProt Q15382),-0.018 (inactive)
15,RBM17 (UniProt Q96I25),-0.028 (inactive)
16,SIRT2 (UniProt Q8IXJ6),-0.009 (inactive)
17,RBM12 (UniProt Q9NTZ6),-0.076 (inactive)

row,Target,log2 fold change
1,SASH1 (UniProt O94885),-0.031 (inactive)
2,RPS20 isoform 2 (UniProt P60866),0.048 (inactive)
3,RPP14 (UniProt O95059),0.06 (inactive)
4,RBM25 (UniProt P49756),0.057 (inactive)
5,RCOR1 (UniProt Q9UKL0),0.001 (inactive)
6,RPS12 (UniProt P25398),0.012 (inactive)
7,RAB9A (UniProt P51151),0.018 (inactive)
8,REL (UniProt Q04864),-0.003 (inactive)
9,RAB5C isoform 2 (UniProt P51148),0.013 (inactive)
10,RPS27A (UniProt P62979),-0.049 (inactive)
11,SKP1 (UniProt P63208),-0.096 (inactive)
12,RRP9 (UniProt O43818),0.063 (inactive)
13,RALA (UniProt P11233),-0.009 (inactive)
14,SDHAF2 (UniProt Q9NX18),-0.051 (inactive)
15,RBM39 (UniProt Q14498),-0.02 (inactive)
16,RNPEP (UniProt Q9H4A4),-0.031 (inactive)
